Compound activity as filed in PubChem BioAssay.
Pf growth 96h: P. falciparum growth inhibition at 96 hour, primary screen for plastid delayed-death inhibitors | P. falciparum luciferase reporter growth, 96 h | AID 504834 | Potency, µM (series often up to 28.7 µM), actives largely listed as inhibitors | actives 6.9% (n = 320,000)
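96 h incubation, 37 C, 5% CO2, of luciferase-reporter P. falciparum-infected RBCs (2% hematocrit, 0.05% parasitemia final) with test compounds; endpoint luminescence.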
Pf growth 48h: inhibits P. falciparum growth in the first generation, 48 h; P. falciparum luciferase growth in erythrocytes, 48 h; Potency, µM (doses to about 28.7 µM), hits mostly inhibitors; actives 5.9% (n = 310,000)
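Luminescence readout; reporter = integrated firefly luciferase in P. falciparum. RBC culture at 2% hematocrit, 0.1% parasitemia final, 37 C/5% CO2; decreased signal taken as growth inhibition.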
Cycloheximide cs: affects cycloheximide protein synthesis inhibition readout, counter-screen; cell reporter, cycloheximide protein synthesis inhibition counterscreen; max response, %; actives 12% (n = 300,000); in the data active means max response mostly above about 13%, no sharp cut-off; inactive means mostly below about 14%; further: read at 38.3 µM for the half of the compounds with a filed dose
AMA1 RON2 block: inhibitors of Plasmodium falciparum AMA1-RON2 interaction; AlphaScreen AMA1-biotinylated RON2 peptide binding; actives 0.2% (n = 360,000); Potency, µM (doses to about 58.2 µM), hits mostly inhibitors; further: nearly all actives have a fitted effect of over 45% in size
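AMA1 (3D7) with his tag at 25 nM final met compounds first, then biotinylated RON2 peptide at 25 nM; detection used donor plus acceptor beads, 10 µg/mL apiece, read by AlphaScreen after 30 min at room temperature.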
SARS PLpro yeast: blocks SARS-CoV papain-like protease in a yeast assay | S. cerevisiae expressing SARS-CoV PLpro, growth rescue | Potency, µM (top dose mostly 32.9 µM), most hits filed as activators | actives 0.19% (n = 330,000) | AID 485353; calls by dose curve; further: nearly all actives have a fitted effect of over 55% in size
Shiga toxin inh: inhibitors of Shiga toxin in Vero cells. Vero cells, Shiga toxin protein synthesis inhibition reporter. inhibition, % at 38.7 µM. actives 9.2% (n = 290,000); in the data active means inhibition mostly above about 28%, no sharp cut-off; inactive means mostly below about 43%
A number is an active result; [ ] = dose if it differs, or a comment. Rows were chosen to be rich in hits. Some 19% of all compounds tested hit in one or more screens of this group. Unless noted, the call rests on the fitted dose curve; in most records, active means well fitted curve in the direction sought with a large enough effect; inconclusive means small, poorly fitted or top-dose-only effect, or another doubt; inactive means no such curve, though single readings can be large; an effect the other way counts as inactive or inconclusive.

Cc1ccc(NC(=O)CCNC(=O)N2CC(=O)Nc3ccccc32)cc1Cl was read as AMA1 RON2 block inactive.
CC(Oc1ccccc1Br)C(=O)N1CCc2ccccc21 (stereo not drawn) was read as Pf growth 96h inactive, Pf growth 48h inactive, Cycloheximide cs 51, AMA1 RON2 block inactive, SARS PLpro yeast inactive and Shiga toxin inh 79.
CO[C@H]1C=CO[C@@]2(C)Oc3c(C)c(O)c4c(O)c(c(C=NN5CCN(C6CCCC6)CC5)c(O)c4c3C2=O)NC(=O)C(C)=CC=C[C@H](C)[C@H](O)[C@@H](C)[C@@H](O)[C@@H](C)[C@H](OC(C)=O)[C@@H]1C was read as Cycloheximide cs inactive, SARS PLpro yeast inactive and Shiga toxin inh inactive.
`O=C(COc1ccc(Br)cc1Cl)NC(=S)Nc1ccccn1` gave Pf growth 96h inactive, Pf growth 48h inactive, Cycloheximide cs 76, AMA1 RON2 block inactive, SARS PLpro yeast inactive and Shiga toxin inh 115.
`COc1cc(CCC(=O)Nc2cc(Cl)ccc2N2CCN(C)CC2)cc(OC)c1OC` gave Pf growth 48h 11.7µM, Cycloheximide cs inactive, AMA1 RON2 block inactive, SARS PLpro yeast inactive and Shiga toxin inh inactive.
`O=C(CN1C(=O)CCS(=O)(=O)c2ccccc21)Nc1ccc2c(c1)OCCO2` gave Pf growth 96h inactive, Pf growth 48h inactive, Cycloheximide cs inactive, AMA1 RON2 block inactive, SARS PLpro yeast inactive and Shiga toxin inh inactive.
Clc1ccc(OCCn2cnc3ccccc32)c(Cl)c1 was read as Pf growth 96h inconclusive, Pf growth 48h inactive, Cycloheximide cs 41, AMA1 RON2 block inactive, SARS PLpro yeast inactive and Shiga toxin inh 64.
Cc1ccc(NC(=O)C2=C(c3ccccc3)S(=O)(=O)CCS2(=O)=O)cc1 was read as Pf growth 96h inactive, Pf growth 48h inactive, Cycloheximide cs 34, AMA1 RON2 block inactive, SARS PLpro yeast inactive and Shiga toxin inh inactive.
`CCn1c(SCC(=O)O)nnc1-c1ccc(S(=O)(=O)N2CCCC2)cc1` gave Pf growth 96h inconclusive, Pf growth 48h inactive, Cycloheximide cs inactive, AMA1 RON2 block inactive, SARS PLpro yeast inactive and Shiga toxin inh inactive.
`CS/C(Nc1cc(Cl)ccc1Cl)=C(/C#N)C(=O)c1ccco1` gave Pf growth 96h 5.86µM, Pf growth 48h 3.29µM, Cycloheximide cs inactive, AMA1 RON2 block inactive, SARS PLpro yeast inactive and Shiga toxin inh inactive.
For Cc1cc(Nc2ccccc2)nc(-c2ccccc2O)n1 the results were Pf growth 48h inactive, Cycloheximide cs 34.9, AMA1 RON2 block inactive, SARS PLpro yeast inactive and Shiga toxin inh 106.8.
For O=C(Nc1ccc(S(=O)(=O)Nc2nccs2)cc1)c1c(F)c(F)c(F)c(F)c1F the results were Pf growth 96h 3.7µM, Pf growth 48h inactive, Cycloheximide cs inactive, AMA1 RON2 block inactive, SARS PLpro yeast inactive and Shiga toxin inh inactive.
`COC(=O)C1CC1[C@H](NC(=O)c1cccnc1)c1ccccc1` (stereo partly drawn) gave Cycloheximide cs inactive and Shiga toxin inh inactive.
For CC(=O)Nc1ccc2c(c1)C(=O)c1ccc(Cl)cc1-2 the results were AMA1 RON2 block inactive.
For C/C=C/c1ccc(OCCCCN2C(=O)NC(C)(C)C2=O)c(OC)c1 the results were Pf growth 96h inconclusive, Pf growth 48h inactive, Cycloheximide cs 14, AMA1 RON2 block inactive, SARS PLpro yeast inactive and Shiga toxin inh inactive.
CC(=O)Nc1ccc(OS(=O)(=O)c2ccc([N+](=O)[O-])cc2)cc1 was read as Pf growth 96h inactive, Pf growth 48h 13µM, Cycloheximide cs inactive, AMA1 RON2 block inactive, SARS PLpro yeast inactive and Shiga toxin inh inactive.
CSc1ncccc1C(=O)OCC(=O)N(C)Cc1ccc(C)cc1 was read as AMA1 RON2 block inactive.
CC(C)c1ccc(S(=O)(=O)N2CCN(C(=O)C3CCCCC3)CC2)cc1 was read as Pf growth 96h inconclusive, Pf growth 48h inconclusive, Cycloheximide cs inactive, AMA1 RON2 block inactive, SARS PLpro yeast inactive and Shiga toxin inh inactive.
`CC(=O)c1ccc(N2CCN(C(=O)Nc3ccc(Cl)cc3)CC2)cc1` gave Pf growth 96h inactive, Pf growth 48h inconclusive, Cycloheximide cs inactive, AMA1 RON2 block inactive, SARS PLpro yeast inactive and Shiga toxin inh inactive.
For CC(=O)Oc1oc(-c2ccccc2)nc1/C=N/c1ccccn1 the results were Pf growth 96h inconclusive, Pf growth 48h inactive, Cycloheximide cs 47, AMA1 RON2 block inactive, SARS PLpro yeast inactive and Shiga toxin inh 87.
